Experimental findings from PubChem BioAssay AID1159580 (chemical genetic matrix, 2015) are described below.

The assay is described as follows: chemical genetic growth profiling, strain panel (AID 1159580).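 Note: tested at 20 µM; growth read once vehicle control cultures reached saturation at 30 °C; 1 = growth at the plate median or of vehicle wells; lower values mean less growth of the strain.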 Conditions: S. cerevisiae deletion strains, growth OD.
Where [1] appears, read: locus YAL013W, strain DEP1, active compounds read low.
Where [2] appears, read: locus YGR078C, strain PAC10, active compounds read low.
[3] abbreviates: locus YMR263W, strain SAP30, active compounds read low.
Where [4] appears, read: locus YMR307W, strain GAS1, active compounds read low.
[5] abbreviates: locus YNL128W, strain TEP1, active compounds read low.
Where [6] appears, read: locus YNL153C, strain GIM3, active compounds read low.
Where [7] appears, read: locus YPL055C, strain LGE1, active compounds read low.
Where [8] appears, read: locus YBR229C, strain ROT2, active compounds read low.
The mark [9] stands for this setting: locus YDL101C, strain DUN1, active compounds read low.
Where [10] appears, read: locus YDR150W, strain NUM1, active compounds read low.
Setting [11] is: locus YEL061C, strain CIN8, active compounds read low.
[12] abbreviates: locus YGR229C, strain SMI1, active compounds read low.
Setting [13] is: locus YHR030C, strain SLT2, active compounds read low.
[14] abbreviates: locus YHR087W, strain rtc3, active compounds read low.
[15] abbreviates: locus YJR043C, strain POL32, active compounds read low.
Where [16] appears, read: locus YJR075W, strain HOC1, active compounds read low.
[17] abbreviates: locus YLR039C, strain RIC1, active compounds read low.
Setting [18] is: locus YLR058C, strain SHM2 (second series), active compounds read low.
Setting [19] is: locus YLR085C, strain ARP6, active compounds read low.
Setting [20] is: locus YLR262C, strain YPT6, active compounds read low.
[21] abbreviates: locus YML094W, strain GIM5, active compounds read low.
[22] abbreviates: locus YMR219W, strain ESC1, active compounds read low.
Setting [23] is: locus YNL298W, strain CLA4 (second series), active compounds read low.
The mark [24] stands for this setting: locus YNL322C, strain KRE1, active compounds read low.
[25] abbreviates: locus YNR030W, strain Alg12, active compounds read low.
[26] abbreviates: locus YPL241C, strain CIN2, active compounds read low.
Setting [27] is: locus YPR135W, strain CTF4, active compounds read low.

Molecules are shown by their SMILES. Out of some 5,500 compounds screened, about 2,000 (36%) were called active. Not shown: some 18% with an inconclusive outcome. Some of the results follow. Values without a mark were called inactive. Cut-off read from the data, not from the text of the source: active = normalized growth mostly below about 0.91 (no sharp cut-off); inconclusive = no clear call, values can overlap the other calls; inactive = mostly above about 0.92.

`Nc1ncnc2c1ncn2[C@@H]1O[C@H](C(=O)NC2CC2)[C@H](O)C1O` (some centres undefined): the normalized growth is, setting by setting: under setting [1], 1; (locus YAL040C, strain CLN3, active compounds read low) 0.986; (locus YCL061C, strain MRC1 (second series), active compounds read low) 1; (locus YER002W, strain NOP16, active compounds read low) 1; under setting [2], 1.01; under setting [3], 0.986. The normalized growth under setting [4] is 1.04; the normalized growth under setting [5] is 0.998; the normalized growth under setting [6] was 1.03; the normalized growth (locus YNL175C, strain NOP13, active compounds read low) is 1; the normalized growth (locus YNL197C, strain WHI3, active compounds read low) was 0.986; the normalized growth (locus YNL224C, strain SQS1, active compounds read low) is 1.01. Moreover, the normalized growth by setting is: (locus YOR083W, strain WHI5 (second series), active compounds read low) 1.01; under setting [7], 1.
As to `COC(=O)CSCCc1nc(-c2ccc([N+](=O)[O-])cc2)cs1`, the normalized growth under setting [1] is 1; the normalized growth under setting [8] was 0.972; the normalized growth (locus YCL061C, strain MRC1, active compounds read low) was 0.97; the normalized growth under setting [9] was 0.967; the normalized growth (locus YDL134C, strain PPH21, active compounds read low) is 0.976; the normalized growth under setting [10] is 0.991. Besides, the normalized growth was 0.986 under setting [11]; 0.978 under setting [2]; 0.965 under setting [12]; 0.683 (active) under setting [13]; 0.987 under setting [14]; 0.971 under setting [15]. The normalized growth by setting is: under setting [16], 0.946; under setting [17], 0.919; under setting [18], 0.964; under setting [19], 0.717 (active); under setting [20], 0.915; under setting [21], 0.994. The normalized growth runs as follows: under setting [22], 0.975; under setting [3], 0.968; under setting [6], 1.01; under setting [23], 0.927; under setting [24], 0.965; under setting [25], 0.969. Further, the normalized growth by setting is: under setting [7], 0.971; under setting [26], 0.911; under setting [27], 0.894.
With `O=[N+]([O-])c1ccc(-c2nn[nH]n2)cc1`, the normalized growth by setting is: under setting [1], 0.992; under setting [8], 0.987; under setting [9], 0.988; under setting [10], 1.01; under setting [11], 1.01; under setting [2], 0.989. Further, the normalized growth under setting [12] is 0.987; the normalized growth under setting [13] is 0.955; the normalized growth under setting [14] is 0.993; the normalized growth under setting [15] was 1.01; the normalized growth under setting [16] is 0.992; the normalized growth (locus YKL190W, strain CNB1, active compounds read low) was 0.975. Moreover, the normalized growth is, setting by setting: under setting [17], 0.968; under setting [18], 0.984; under setting [19], 1.04; under setting [20], 0.871; under setting [21], 1.04; under setting [22], 0.994. The normalized growth under setting [3] is 1.01; the normalized growth under setting [4] is 1.11; the normalized growth under setting [5] is 0.971; the normalized growth under setting [6] is 0.995; the normalized growth under setting [23] was 0.965; the normalized growth under setting [24] was 0.99. The normalized growth is 0.98 under setting [25], 0.993 under setting [7], 0.999 under setting [26] and 0.967 under setting [27].
